Laboratory results from PubChem BioAssay.
Active and inactive are the calls of the source. No rule for the calls is given here.

These compounds were tested against Pantothenate synthetase (Mycobacterium tuberculosis (strain ATCC 25618 / H37Rv)) (UniProt P9WIL5) (assay: Recombinant Mtb pantothenate synthetase (PanC) inhibitors, coupled enzyme, confirmatory (AID 375;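 also: 0% = full reaction with vehicle and 100% = no enzyme background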)). Conditions: coupled enzyme assay; at 10 µM, active compounds read high.
Sequence of Pantothenate synthetase (Mycobacterium tuberculosis (strain ATCC 25618 / H37Rv)) (P9WIL5 whole entry, looked up): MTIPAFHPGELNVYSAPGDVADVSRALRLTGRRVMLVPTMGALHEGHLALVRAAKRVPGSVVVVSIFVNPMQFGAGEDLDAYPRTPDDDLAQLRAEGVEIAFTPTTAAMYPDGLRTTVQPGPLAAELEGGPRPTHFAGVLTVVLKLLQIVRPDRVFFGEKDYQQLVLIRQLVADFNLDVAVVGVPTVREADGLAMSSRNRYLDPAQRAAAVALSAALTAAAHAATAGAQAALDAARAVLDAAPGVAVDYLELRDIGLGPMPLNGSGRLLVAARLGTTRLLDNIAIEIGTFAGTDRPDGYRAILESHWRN

Structure (SMILES)	inhibition
Cc1ccc(S(=O)(=O)N2CCN(C(=O)N3CCOCC3)C2c2ccc(N(C)C)cc2)cc1 (stereo not given)	0% (inactive)
CC1CCN(C(=O)CSCC(=O)Nc2nc(-c3cccs3)cs2)CC1	0% (inactive)
CCOC(=O)CSc1nn(C)c(=S)s1	6% (inactive)
CCCn1nc(NS(=O)(=O)c2ccccc2)c2cc3ccccc3nc21	1% (inactive)
CC(=O)Nc1nc(-c2ccc(Cl)cc2)nc(C)c1C(C)=O	0% (inactive)
COc1ccc(CCNC(=O)c2cnc3scc(C)n3c2=O)cc1OC	0% (inactive)
O=[N+]([O-])c1cccc2cn[nH]c12	0% (inactive)
COc1ccc(C2C(C#N)=C(C)NC3=C2C(=O)CC(C)(C)C3)c(OC)c1 (stereo not given)	0% (inactive)
CCc1ccccc1NC(=O)c1ccoc1C	0% (inactive)
CC(C)(C)SCCNC(=O)CN1C(=O)c2ccccc2S1(=O)=O	0% (inactive)
CC(C)Cn1c(CN(Cc2ccccc2)Cc2ccccc2)nc2c1c(=O)n(C)c(=O)n2C	5% (inactive)
Cc1nc(CCNS(=O)(=O)c2cccs2)cs1	0% (inactive)
CCOC(=O)N1CCN(C(=O)CSCC(=O)Nc2nc(-c3ccc(OC)cc3)cs2)CC1	0% (inactive)
O=C(CSc1nnc2c3cc(F)ccc3nc(-c3ccccc3)n12)N1CCOCC1	0% (inactive)
Cc1cccc(N2CCN(C(=O)c3cc4c(=O)[nH]c5ccccc5c4n3C)CC2)c1C	7% (inactive)
CC1(C)NC(=O)N(CNc2cc(Cl)ccc2Cl)C1=O	0% (inactive)
Cc1cc(C)cc(-n2nnc(C(=O)NCc3ccc4c(c3)OCO4)c2N)c1	0% (inactive)
COc1ccc(CCNC(=O)c2ccncc2)cc1OC	4% (inactive)
COc1ccc(NC(=O)c2ccco2)cc1NC(=O)c1cccs1	0% (inactive)
CCOC(=O)C1=C(CS(=O)(=O)c2ccc(F)c(C)c2)NC(=O)NC1c1ccc(O)c(O)c1 (stereo not given)	7% (inactive)

Structure (SMILES)	inhibition
COc1ccccc1Nc1nc(N)nc(CSc2nccc(C)n2)n1	0% (inactive)
COCCN(CC(=O)Nc1ccccc1C)S(=O)(=O)c1ccc(S(=O)(=O)N2CCCC2)cc1	0% (inactive)
O=C(CCn1c(=O)oc2ccccc21)NCCN1CCOCC1	4% (inactive)
CCCNS(=O)(=O)c1ccc(OCC(=O)NCc2ccco2)cc1	2% (inactive)
COc1ccccc1-n1c(=O)c2c3c(sc2n2c(SC(C)C)nnc12)CCC3	1% (inactive)
CCN(CC)C(=O)Cn1c(=O)n(Cc2ccccc2Cl)c2c1c(=O)n(C)c(=O)n2C	3% (inactive)
Cn1c(-c2ccc(C(C)(C)C)cc2)n[nH]c1=S	0% (inactive)
COc1ccc(CNc2nc(NCc3ccc(OC)cc3)n(S(C)(=O)=O)n2)cc1	0% (inactive)
Cc1cc(NC(=O)C23CCC(C)(C(=O)O2)C3(C)C)no1 (stereo not given)	1% (inactive)
CCOc1ccc(C(C)=O)cc1COc1ccc(-n2cnnn2)cc1	13% (inactive)
Cc1ccc(N=C2NC(=O)CS2)c(C)c1	0% (inactive)
CC(C)(C)OC(=O)N1CCOCCOCCN(C(=O)OC(C)(C)C)CCOCCOCC1	0% (inactive)
Clc1ccc(OCc2nc(-c3ccccn3)no2)c(Br)c1	0% (inactive)
Cn1nnnc1SCC(=O)Nc1ccccc1C(=O)NCc1ccccc1	0% (inactive)
CCC(C)(C)n1nnnc1C(c1ccncc1)N1CCN(c2cccc(OC)c2)CC1 (stereo not given)	0% (inactive)
O=C(CCSc1nnc(-c2ccncc2)o1)Nc1ccccc1	0% (inactive)
CCOC(=O)N1CCN(C(=O)c2ccc(CS(=O)(=O)c3c(Cl)cccc3Cl)o2)CC1	0% (inactive)
C=CCn1cnc2c(NCc3ccccc3)ncnc21	4% (inactive)
COc1ccc(S(=O)(=O)C(C#N)c2nc3ccccc3nc2N2CCCC(C)C2)cc1 (stereo not given)	0% (inactive)
CCCNCC(O)COc1ccccc1C(=O)CCc1ccccc1 (stereo not given)	0% (inactive)
